Measured values from the supplement of paper PMC11001985.

These targets were tested with C#CCNC(=O)CCSSCCC(=O)NCCc1ccc(C=O)c(C=O)c1 (assay: lysine labeling ratio R10:1 (500 µM / 50 µM probe), SILAC-ABPP in living cells; higher = lower intrinsic lysine reactivity toward the probe, active = 2 or less). Conditions: HeLa; probe concentrations 500 vs 50 µM.
Method in brief: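 Measurements came from LC-MS/MS on a TIMS-TOF Pro of mixed SILAC light and heavy HeLa lysates after click to biotin-azide, trypsin digestion, neutravidin capture, DTT release and alkylation. Before lysis, the living cells sat in PBS at room temperature with 50 µM or 500 µM of an alkyne-tagged, disulfide-linked lysine probe, and labels were swapped forward and reverse. R per lysine is the median across both swap directions of the filtered median high-probe/low-probe MS1 peptide ratio. The cap is 20.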

UniProt P50454, sequence (P50454 whole entry): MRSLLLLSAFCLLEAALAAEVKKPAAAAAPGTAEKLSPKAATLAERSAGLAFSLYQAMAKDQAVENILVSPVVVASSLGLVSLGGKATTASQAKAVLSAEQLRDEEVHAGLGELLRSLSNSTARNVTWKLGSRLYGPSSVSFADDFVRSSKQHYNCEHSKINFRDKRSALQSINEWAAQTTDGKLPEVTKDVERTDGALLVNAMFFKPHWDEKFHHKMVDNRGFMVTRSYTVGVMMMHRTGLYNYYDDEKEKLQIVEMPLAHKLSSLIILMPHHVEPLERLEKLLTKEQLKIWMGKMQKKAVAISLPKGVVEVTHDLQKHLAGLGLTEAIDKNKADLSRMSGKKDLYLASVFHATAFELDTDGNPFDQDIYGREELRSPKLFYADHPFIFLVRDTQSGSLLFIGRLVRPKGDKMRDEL
UniProt P13797, sequence (P13797 whole entry): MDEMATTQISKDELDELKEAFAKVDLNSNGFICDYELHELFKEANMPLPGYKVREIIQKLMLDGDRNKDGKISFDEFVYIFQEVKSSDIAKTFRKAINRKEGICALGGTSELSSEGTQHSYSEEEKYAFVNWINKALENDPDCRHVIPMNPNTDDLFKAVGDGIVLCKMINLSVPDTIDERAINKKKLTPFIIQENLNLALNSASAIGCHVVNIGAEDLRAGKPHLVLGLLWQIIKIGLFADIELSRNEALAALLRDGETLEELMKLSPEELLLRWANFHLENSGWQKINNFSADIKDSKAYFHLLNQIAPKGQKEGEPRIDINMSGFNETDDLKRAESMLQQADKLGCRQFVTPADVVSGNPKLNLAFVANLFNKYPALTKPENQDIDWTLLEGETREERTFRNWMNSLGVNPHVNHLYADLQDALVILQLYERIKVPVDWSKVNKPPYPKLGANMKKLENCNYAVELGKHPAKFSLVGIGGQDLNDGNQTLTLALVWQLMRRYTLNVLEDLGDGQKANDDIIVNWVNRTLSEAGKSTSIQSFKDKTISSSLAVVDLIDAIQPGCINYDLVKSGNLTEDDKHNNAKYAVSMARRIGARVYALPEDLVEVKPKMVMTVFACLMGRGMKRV
UniProt Q9UQ80, sequence (Q9UQ80 whole entry): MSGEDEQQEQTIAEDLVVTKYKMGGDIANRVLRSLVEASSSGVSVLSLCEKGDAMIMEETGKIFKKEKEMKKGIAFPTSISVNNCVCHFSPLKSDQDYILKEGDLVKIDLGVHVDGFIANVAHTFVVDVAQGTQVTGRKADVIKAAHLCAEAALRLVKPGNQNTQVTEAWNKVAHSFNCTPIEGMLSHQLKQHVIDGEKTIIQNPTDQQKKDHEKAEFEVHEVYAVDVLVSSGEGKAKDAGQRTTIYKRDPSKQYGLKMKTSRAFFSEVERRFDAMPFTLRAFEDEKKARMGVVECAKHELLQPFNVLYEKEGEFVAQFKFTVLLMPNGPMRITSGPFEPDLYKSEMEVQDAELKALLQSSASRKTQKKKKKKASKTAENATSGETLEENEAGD
UniProt O43657, sequence (O43657 whole entry): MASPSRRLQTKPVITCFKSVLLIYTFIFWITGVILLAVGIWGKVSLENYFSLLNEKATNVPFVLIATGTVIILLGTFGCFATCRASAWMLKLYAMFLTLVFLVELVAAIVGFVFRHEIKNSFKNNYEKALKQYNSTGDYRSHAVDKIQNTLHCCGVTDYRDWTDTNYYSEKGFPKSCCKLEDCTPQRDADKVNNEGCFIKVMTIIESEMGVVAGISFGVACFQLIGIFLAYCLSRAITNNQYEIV
UniProt Q9H5V8, sequence (Q9H5V8 whole entry): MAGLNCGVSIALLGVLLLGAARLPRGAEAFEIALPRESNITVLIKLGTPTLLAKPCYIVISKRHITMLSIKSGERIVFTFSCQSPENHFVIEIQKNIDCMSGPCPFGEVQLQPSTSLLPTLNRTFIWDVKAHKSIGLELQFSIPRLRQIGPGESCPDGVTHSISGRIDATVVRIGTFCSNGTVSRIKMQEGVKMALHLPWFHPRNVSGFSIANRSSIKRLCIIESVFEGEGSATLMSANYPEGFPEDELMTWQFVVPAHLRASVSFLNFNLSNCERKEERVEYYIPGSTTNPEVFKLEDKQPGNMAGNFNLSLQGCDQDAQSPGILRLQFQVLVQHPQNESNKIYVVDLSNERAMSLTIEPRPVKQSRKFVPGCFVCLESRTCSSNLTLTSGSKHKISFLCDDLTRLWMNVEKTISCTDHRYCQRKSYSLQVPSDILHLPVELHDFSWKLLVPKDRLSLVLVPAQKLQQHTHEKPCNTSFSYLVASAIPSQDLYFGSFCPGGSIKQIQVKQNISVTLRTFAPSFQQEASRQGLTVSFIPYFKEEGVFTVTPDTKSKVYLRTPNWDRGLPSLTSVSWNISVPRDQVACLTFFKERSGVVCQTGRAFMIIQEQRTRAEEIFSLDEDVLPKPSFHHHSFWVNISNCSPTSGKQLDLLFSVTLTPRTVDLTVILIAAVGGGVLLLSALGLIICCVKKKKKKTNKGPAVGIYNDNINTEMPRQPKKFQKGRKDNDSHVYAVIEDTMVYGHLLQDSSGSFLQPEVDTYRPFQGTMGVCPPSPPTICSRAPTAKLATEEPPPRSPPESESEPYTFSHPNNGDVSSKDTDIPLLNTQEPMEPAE
UniProt Q93050, sequence (Q93050 whole entry): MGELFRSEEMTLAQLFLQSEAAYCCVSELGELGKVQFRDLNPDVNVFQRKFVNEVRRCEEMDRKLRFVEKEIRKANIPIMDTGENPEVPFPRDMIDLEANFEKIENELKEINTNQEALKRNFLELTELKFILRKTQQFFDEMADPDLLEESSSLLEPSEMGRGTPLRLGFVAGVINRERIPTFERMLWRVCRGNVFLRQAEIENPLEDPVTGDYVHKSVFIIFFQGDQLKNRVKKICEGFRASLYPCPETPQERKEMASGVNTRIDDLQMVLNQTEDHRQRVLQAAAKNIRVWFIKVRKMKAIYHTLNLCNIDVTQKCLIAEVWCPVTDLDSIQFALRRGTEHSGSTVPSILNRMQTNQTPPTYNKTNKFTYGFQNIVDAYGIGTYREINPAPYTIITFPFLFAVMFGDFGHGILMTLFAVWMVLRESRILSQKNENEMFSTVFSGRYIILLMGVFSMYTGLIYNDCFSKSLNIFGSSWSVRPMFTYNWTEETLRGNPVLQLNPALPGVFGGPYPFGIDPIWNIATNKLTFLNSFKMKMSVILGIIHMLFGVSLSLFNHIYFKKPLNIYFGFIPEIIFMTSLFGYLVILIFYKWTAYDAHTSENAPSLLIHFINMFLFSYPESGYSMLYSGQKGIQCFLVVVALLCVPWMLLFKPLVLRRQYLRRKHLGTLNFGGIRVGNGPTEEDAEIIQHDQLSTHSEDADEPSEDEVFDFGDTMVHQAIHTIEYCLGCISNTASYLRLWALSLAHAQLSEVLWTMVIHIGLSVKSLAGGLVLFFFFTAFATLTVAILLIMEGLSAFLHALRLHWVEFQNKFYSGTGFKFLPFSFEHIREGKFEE
UniProt P50990, sequence (P50990 whole entry): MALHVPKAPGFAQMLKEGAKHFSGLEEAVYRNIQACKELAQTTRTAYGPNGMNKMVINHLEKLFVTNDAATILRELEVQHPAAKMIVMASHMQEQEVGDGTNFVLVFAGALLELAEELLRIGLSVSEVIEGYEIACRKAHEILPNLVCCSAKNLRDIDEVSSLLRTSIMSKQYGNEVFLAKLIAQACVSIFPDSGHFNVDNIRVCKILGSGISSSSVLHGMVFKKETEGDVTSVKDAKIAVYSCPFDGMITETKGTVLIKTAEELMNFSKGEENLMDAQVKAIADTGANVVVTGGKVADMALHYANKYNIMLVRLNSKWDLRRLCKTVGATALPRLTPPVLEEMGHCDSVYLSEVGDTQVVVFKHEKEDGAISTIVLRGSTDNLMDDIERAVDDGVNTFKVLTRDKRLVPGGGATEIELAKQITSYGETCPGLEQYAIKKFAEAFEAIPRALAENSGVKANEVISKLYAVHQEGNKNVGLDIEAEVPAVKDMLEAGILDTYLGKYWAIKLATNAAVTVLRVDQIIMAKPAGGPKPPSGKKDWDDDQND
UniProt Q14254, sequence (Q14254 whole entry): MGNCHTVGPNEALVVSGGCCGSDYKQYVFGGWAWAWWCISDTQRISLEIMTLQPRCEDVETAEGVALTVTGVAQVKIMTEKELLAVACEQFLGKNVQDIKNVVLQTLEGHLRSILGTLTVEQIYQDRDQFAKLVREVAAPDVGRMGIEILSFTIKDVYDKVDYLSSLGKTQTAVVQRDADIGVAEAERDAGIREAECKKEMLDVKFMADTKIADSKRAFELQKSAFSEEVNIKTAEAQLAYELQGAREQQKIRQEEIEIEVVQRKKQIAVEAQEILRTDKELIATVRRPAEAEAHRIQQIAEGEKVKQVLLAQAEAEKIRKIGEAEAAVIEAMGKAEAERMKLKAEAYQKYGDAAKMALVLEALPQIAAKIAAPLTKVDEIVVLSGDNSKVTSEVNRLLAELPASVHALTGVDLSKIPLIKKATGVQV
UniProt P38646, sequence (P38646 whole entry): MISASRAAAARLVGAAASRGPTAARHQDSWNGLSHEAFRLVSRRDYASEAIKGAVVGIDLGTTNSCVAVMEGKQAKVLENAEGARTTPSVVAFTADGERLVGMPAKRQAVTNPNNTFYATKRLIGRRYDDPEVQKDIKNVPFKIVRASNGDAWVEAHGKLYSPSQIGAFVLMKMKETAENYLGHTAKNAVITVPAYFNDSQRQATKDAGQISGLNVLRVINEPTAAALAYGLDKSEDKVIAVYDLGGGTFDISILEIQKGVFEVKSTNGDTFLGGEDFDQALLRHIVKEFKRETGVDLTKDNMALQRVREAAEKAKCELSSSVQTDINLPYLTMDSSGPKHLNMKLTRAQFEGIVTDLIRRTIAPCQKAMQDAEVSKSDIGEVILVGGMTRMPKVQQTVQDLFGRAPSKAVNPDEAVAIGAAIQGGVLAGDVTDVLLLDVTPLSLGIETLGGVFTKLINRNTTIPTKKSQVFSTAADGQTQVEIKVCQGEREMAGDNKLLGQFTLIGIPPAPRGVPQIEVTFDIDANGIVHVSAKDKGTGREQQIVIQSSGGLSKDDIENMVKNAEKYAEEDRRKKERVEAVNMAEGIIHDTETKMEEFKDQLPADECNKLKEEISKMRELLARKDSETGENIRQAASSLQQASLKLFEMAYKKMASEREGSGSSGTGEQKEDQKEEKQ

Row | Target | lysine labeling ratio R10:1
1 | UniProt P17612 (lysine site: K48) | 1.56 (active)
2 | UniProt P62277 (lysine site: K70) | 6.69 (inactive)
3 | LRP1 (lysine site: K3910) (UniProt Q07954) | 1.43 (active)
4 | CCT8 (lysine site: K440) (UniProt P50990) | 2.29 (inactive)
5 | C3 (lysine site: K692) (UniProt P01024) | 7.71 (inactive)
6 | FRAS1 (lysine site: K2523) (UniProt Q86XX4) | 2.03 (inactive)
7 | CDCP1 (lysine site: K592) (UniProt Q9H5V8) | 3.49 (inactive)
8 | SERPINH1 (lysine site: K190) (UniProt P50454) | 2.12 (inactive)
9 | XRCC6 (lysine site: K189) (UniProt P12956) | 4 (inactive)
10 | HSPA9 (lysine site: K121) (UniProt P38646) | 1.51 (active)
11 | MYH9 (lysine site: K1754) (UniProt P35579) | 3.66 (inactive)
12 | PLS3 (lysine site: K335) (UniProt P13797) | 0.765 (active)
13 | RPL4 (lysine site: K120) (UniProt P36578) | 3.18 (inactive)
14 | FGB (lysine site: K426) (UniProt P02675) | 2.95 (inactive)
15 | UniProt P61160 (lysine site: K253) | 3.35 (inactive)
16 | PEBP1 (lysine site: K113) (UniProt P30086) | 2.7 (inactive)
17 | UniProt Q8WXI7 (lysine site: K12309) | 6.26 (inactive)
18 | ITGAV (lysine site: K581) (UniProt P06756) | 0.709 (active)
19 | TFRC (lysine site: K672) (UniProt P02786) | 3 (inactive)
20 | UniProt Q15149 (lysine site: K1528) | 1.47 (active)

Row | Target | lysine labeling ratio R10:1
21 | THBS1 (lysine site: K201) (UniProt P07996) | 3.89 (inactive)
22 | HSPA8 (lysine site: K512) (UniProt P11142) | 7.92 (inactive)
23 | TSPAN6 (lysine site: K179) (UniProt O43657) | 1.94 (active)
24 | UniProt Q86UP0 (lysine site: K324) | 1.82 (active)
25 | SUB1 (lysine site: K41) (UniProt P53999) | 1.41 (active)
26 | UniProt P26639 (lysine site: K213) | 0.782 (active)
27 | CALD1 (lysine site: K674) (UniProt Q05682) | 2.25 (inactive)
28 | L1CAM (lysine site: K530) (UniProt P32004) | 7.51 (inactive)
29 | ATP6V0A1 (lysine site: K70) (UniProt Q93050) | 0.55 (active)
30 | PDCD6IP (lysine site: K640) (UniProt Q8WUM4) | 0.892 (active)
31 | SPTAN1 (lysine site: K1699) (UniProt Q13813) | 3.27 (inactive)
32 | RCC2 (lysine site: K124) (UniProt Q9P258) | 1.8 (active)
33 | SERPINH1 (lysine site: K334) (UniProt P50454) | 2.28 (inactive)
34 | FLOT2 (lysine site: K132) (UniProt Q14254) | 2.82 (inactive)
35 | FLOT1 (lysine site: K54) (UniProt O75955) | 0.737 (active)
36 | PA2G4 (lysine site: K287) (UniProt Q9UQ80) | 0.997 (active)
37 | PLS3 (lysine site: K91) (UniProt P13797) | 2.1 (inactive)
38 | FLNA (lysine site: K724) (UniProt P21333) | 1.76 (active)
39 | RPS3A (lysine site: K46) (UniProt P61247) | 3.87 (inactive)
40 | UniProt Q15149 (lysine site: K2182) | 1.67 (active)
